Drawing on PubChem BioAssay (NCI), this text covers growth for eight compounds.

The panel holds about 83,000 compounds, 20% with a hit somewhere; the sample as a whole holds those more often.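 Testing used 96-well plates and a 48-hour single-concentration exposure. Example: -40 means 40% of the starting cells died.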 Values without a mark were called inactive. Calls of active or inactive are those of the source. How the source made its calls: active means growth percent below 10; inactive means the rest.

Test systems include DU-145 prostate; K-562 leukemia; MALME-3M melanoma; MDA-MB-231 breast; RXF 393 renal; SF-268 CNS; SF-295 CNS; SF-539 CNS; UACC-257 melanoma; M14 melanoma; HCT-15 colon; HT29 colon; SNB-75 CNS; SNB-19 CNS; U251 CNS; PC-3 prostate; SK-MEL-5 melanoma; UACC-62 melanoma; LOX IMVI melanoma; SK-MEL-28 melanoma.
What all share (assay): NCI-60 one-dose screen, 48 h (100 = growth as untreated, 0 = no growth, -100 = all killed)
Holding throughout (settings): 10 µM unless noted

Regarding `CN1C(=O)NC(Cc2c[nH]c3c(Cl)cccc23)C1=O` (stereo not given), the growth in the test with DU-145 prostate was 123%; with K-562 leukemia, 101%; with MALME-3M melanoma, 141%; with MDA-MB-231 breast, 117%; in the test with RXF 393 renal it was 92.1%; in the test on SF-268 CNS, 110%. The growth with SF-295 CNS is 109%; with SF-539 CNS, 98.4%; in the test with UACC-257 melanoma, 116%; in the test on M14 melanoma, 108%; with HCT-15 colon it was 99.5%; in the test with HT29 colon it was 110%. Also, the growth in the test on SNB-75 CNS was 103%; in the test on SNB-19 CNS, 106%; in the test with U251 CNS it was 92.8%; in the test on PC-3 prostate it was 82.9%; in the test with SK-MEL-5 melanoma, 98.5%; with UACC-62 melanoma, 96.1%. The growth is 99.7% in the test with LOX IMVI melanoma and 115% with SK-MEL-28 melanoma.
Take `CCN(CC)c1ccc2c(cc1=O)[C@@H](NC(C)=O)CCc1cc(OC)c(OC)c(OC)c1-2`: the growth in the test with DU-145 prostate is -10.2% (active); in the test on K-562 leukemia, 0.286% (active); in the test with MALME-3M melanoma, 99%; in the test on MDA-MB-231 breast it was 15.1%; in the test with RXF 393 renal it was 58.8%; in the test with SF-268 CNS it was 24.4%. Moreover, the growth in the test on SF-295 CNS is 11.3%; with SF-539 CNS it was -3.76% (active); with UACC-257 melanoma it was 63.1%; in the test with M14 melanoma, -0.777% (active); with HCT-15 colon, 30%; in the test on HT29 colon it was -26.4% (active). The growth in the test on SNB-75 CNS was 22.1%; with SNB-19 CNS it was 40.8%; in the test with U251 CNS, 11.8%; with PC-3 prostate, 31.7%; in the test on SK-MEL-5 melanoma it was 7.17% (active); in the test on UACC-62 melanoma, 19.4%. The growth in the test on LOX IMVI melanoma was 25.1%; in the test with SK-MEL-28 melanoma, 62.3%.
With `Cc1ccc(NC(=O)c2sc3nc4c(cc3c2N)C(=O)CCC4)cc1Cl`, the growth in the test with DU-145 prostate was 109%; in the test on K-562 leukemia it was 93%; with MALME-3M melanoma, 112%; in the test on MDA-MB-231 breast, 113%; in the test on RXF 393 renal, 117%; in the test on SF-268 CNS, 115%. Further, the growth in the test with SF-295 CNS was 80%; in the test with SF-539 CNS it was 102%; in the test with UACC-257 melanoma it was 95.1%; with M14 melanoma, 122%; with HCT-15 colon, 97.3%; in the test on HT29 colon, 97.5%. In addition, the growth is 110% in the test on SNB-75 CNS; 114% in the test on SNB-19 CNS; 97.9% in the test on U251 CNS; 104% in the test with PC-3 prostate; 102% in the test on SK-MEL-5 melanoma; 108% with UACC-62 melanoma. Further, the growth was 99.2% in the test with LOX IMVI melanoma and 108% in the test with SK-MEL-28 melanoma.
As for `CC1OC(n2c3ccccc3c3c4c(c5c6ccccc6[nH]c5c32)C(=O)N(CCN[C@H]2CCC[C@@H]2N)C4=O)CC(O)C1O` (stereo not given in full), the growth in the test with DU-145 prostate is 44.5%; with K-562 leukemia, 10.2%; in the test with MALME-3M melanoma it was 45.3%; in the test with MDA-MB-231 breast it was 37.5%; in the test on RXF 393 renal, 63%; in the test on SF-268 CNS, 33.5%. Further, the growth is 25.6% in the test on SF-295 CNS; 35.3% with SF-539 CNS; 54.9% with UACC-257 melanoma; 36.1% in the test on M14 melanoma; 82.6% with HCT-15 colon; 12.9% in the test on HT29 colon. For the same compound, the growth with SNB-75 CNS is 24.1%; in the test on SNB-19 CNS it was 17%; in the test with U251 CNS, 14.5%; in the test on PC-3 prostate it was 16.8%; in the test on SK-MEL-5 melanoma it was 23.7%; with UACC-62 melanoma, 42.1%. Further, the growth with LOX IMVI melanoma was 20.3%; in the test with SK-MEL-28 melanoma, 68.6%.
Take `ClCc1c(Cl)c(Cl)c(Cl)c(CCl)c1Cl`: the growth was 14.8% in the test with DU-145 prostate; -20.8% (active) in the test on K-562 leukemia; -40.3% (active) in the test with MALME-3M melanoma; 47.8% in the test with MDA-MB-231 breast; -75.9% (active) in the test on RXF 393 renal; 33.5% in the test on SF-268 CNS. The growth in the test with SF-295 CNS is 97.5%; with SF-539 CNS it was 97.6%; in the test with UACC-257 melanoma it was 19.9%; with M14 melanoma it was 35.5%; in the test on HCT-15 colon it was 4.87% (active); in the test on HT29 colon, -78.4% (active). Further, the growth in the test on SNB-75 CNS is 89%; in the test on SNB-19 CNS it was 58.7%; with U251 CNS, -25.4% (active); in the test with PC-3 prostate, 8.08% (active); with SK-MEL-5 melanoma, 61.3%; in the test with UACC-62 melanoma, 103%. Further, the growth with LOX IMVI melanoma is -79% (active); with SK-MEL-28 melanoma, 88.7%.
For the compound `FC(F)(F)c1nn[nH]n1`, the growth was 99.5% in the test on DU-145 prostate; 113% in the test on K-562 leukemia; 100% in the test with MALME-3M melanoma; 116% with MDA-MB-231 breast; 104% in the test on RXF 393 renal; 94.5% in the test with SF-268 CNS. Moreover, the growth in the test on SF-295 CNS was 106%; with SF-539 CNS, 106%; in the test on UACC-257 melanoma, 110%; with M14 melanoma it was 112%; in the test with HCT-15 colon, 105%; in the test with HT29 colon, 100%. Moreover, the growth in the test with SNB-75 CNS was 102%; in the test with SNB-19 CNS, 116%; in the test with U251 CNS, 99.5%; in the test on PC-3 prostate it was 96.9%; with SK-MEL-5 melanoma, 103%; in the test on UACC-62 melanoma it was 107%. Besides, the growth in the test with LOX IMVI melanoma is 87.2%; in the test with SK-MEL-28 melanoma it was 113%.
`c1cc(C2CCCCC2)ccc1-c1cnc2nonc2n1`: the growth in the test with DU-145 prostate was 13.8%; in the test on K-562 leukemia, 5.7% (active); in the test on MALME-3M melanoma, 48.8%; in the test with MDA-MB-231 breast, 18.6%; in the test with RXF 393 renal, -3.18% (active); in the test with SF-268 CNS, 32%. Besides, the growth was 28.3% in the test with SF-295 CNS; 0.0756% (active) in the test on SF-539 CNS; 42.6% with UACC-257 melanoma; -16.7% (active) in the test on M14 melanoma; 9.57% (active) in the test on HCT-15 colon; 3.11% (active) in the test with HT29 colon. In addition, the growth in the test with SNB-75 CNS is 26.6%; in the test on SNB-19 CNS, 37.2%; with U251 CNS, 21.6%; with PC-3 prostate it was 23.9%; in the test on SK-MEL-5 melanoma it was 22.6%; in the test with UACC-62 melanoma, 8.73% (active). Moreover, the growth in the test with LOX IMVI melanoma is 2.13% (active); in the test with SK-MEL-28 melanoma, 65.5%.
`CN(C)CC(=O)c1ccc2cc(Br)c3ccccc3c2c1`: the growth is 77.8% in the test with DU-145 prostate; 38.5% with K-562 leukemia; 106% in the test with MALME-3M melanoma; 76.4% in the test with MDA-MB-231 breast; 72.2% in the test on RXF 393 renal; 77.6% in the test with SF-268 CNS. The growth was 82.8% with SF-295 CNS; 79.5% in the test on SF-539 CNS; 66% in the test on UACC-257 melanoma; 77.2% in the test on M14 melanoma; 62.1% in the test with HCT-15 colon; 9.4% (active) in the test on HT29 colon. The growth in the test on SNB-75 CNS was 83.7%; with SNB-19 CNS, 69.7%; in the test on U251 CNS, 53.3%; with PC-3 prostate it was 57.2%; in the test on SK-MEL-5 melanoma, 83%; in the test on UACC-62 melanoma, 79.1%. Also, the growth is 43.6% in the test on LOX IMVI melanoma and 99.1% in the test on SK-MEL-28 melanoma.
